These results are taken from PubChem BioAssay AID602143 (Vanderbilt Specialized Chemistry Center, 2011).

Unmarked numbers belong to inactive results. The source made the active and inactive calls. Rule as the data show it: active = remaining activity below about 50%; inactive = the rest.

Chain of Phospholipase D2 (Homo sapiens) (O14939 whole entry, looked up): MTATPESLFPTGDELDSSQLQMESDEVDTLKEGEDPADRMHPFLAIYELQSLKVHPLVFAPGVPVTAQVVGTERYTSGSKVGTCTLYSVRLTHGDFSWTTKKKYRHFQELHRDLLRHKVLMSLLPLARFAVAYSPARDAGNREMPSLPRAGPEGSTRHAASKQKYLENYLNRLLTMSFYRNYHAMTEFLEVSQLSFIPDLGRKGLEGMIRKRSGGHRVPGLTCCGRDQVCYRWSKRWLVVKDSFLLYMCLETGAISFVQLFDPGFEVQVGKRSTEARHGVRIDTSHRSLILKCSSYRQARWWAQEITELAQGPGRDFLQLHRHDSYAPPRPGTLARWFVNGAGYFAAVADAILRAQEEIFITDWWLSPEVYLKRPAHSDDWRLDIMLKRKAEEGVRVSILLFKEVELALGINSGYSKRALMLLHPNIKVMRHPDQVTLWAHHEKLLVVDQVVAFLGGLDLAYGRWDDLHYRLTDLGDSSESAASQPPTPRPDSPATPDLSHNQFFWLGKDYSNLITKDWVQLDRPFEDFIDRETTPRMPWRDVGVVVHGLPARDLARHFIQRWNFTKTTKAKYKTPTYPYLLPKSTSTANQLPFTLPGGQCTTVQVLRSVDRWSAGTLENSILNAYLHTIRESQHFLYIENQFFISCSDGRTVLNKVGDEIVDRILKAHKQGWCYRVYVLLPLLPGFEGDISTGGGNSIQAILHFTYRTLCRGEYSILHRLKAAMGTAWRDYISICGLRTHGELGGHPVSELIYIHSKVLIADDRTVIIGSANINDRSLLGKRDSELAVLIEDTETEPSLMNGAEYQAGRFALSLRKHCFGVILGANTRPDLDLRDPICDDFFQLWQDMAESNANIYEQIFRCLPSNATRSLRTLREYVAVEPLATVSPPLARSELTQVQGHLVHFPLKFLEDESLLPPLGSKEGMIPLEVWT
Chain of Phospholipase D2 (Homo sapiens) (O14939 whole entry, looked up): as above

The test addresses Phospholipase D2 (Homo sapiens) (UniProt O14939). The experiment in a line: PLD2 inhibitors in cells, cell-based, HEK293, single concentration (AID 602143).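 Also: tested at 200 nM.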 To be noted: HEK293 cellular PLD2 activity, percent of control; stronger effect = lower value.
The remaining activity is the activity still measured, relative to the control. `O=C(NCCN1CCC(C(=O)NCCc2ccccn2)CC1)c1ccc2ccccc2c1`: the remaining activity was 100%.
To `O=C(NCCN1CCC(n2nnc3ccccc32)CC1)c1ccc2ccccc2c1` belongs 0.808% (active); to `O=C(NCCN1CCC2(CC1)CCN(c1ccccc1)C2=O)c1ccc2ccccc2c1`, 55%.
